# Test results taken from PubChem BioAssay (EPA / NIEHS).
# “And” between values parts separate entries of the source, which are not always exact repeats. Equal entries are not always repeated. Results filed as inconclusive are left out. The source made the active and inactive calls. How the source made its calls, unless noted: active means hit-call score of the fitted dose curve at least 0.9, where 1 is the maximum; inconclusive means response in the unintended direction; inactive means score below 0.9.
# Experiments:
# [1] = molecular target: human CYP2C9, CYP2C9 (gene 1559) (UniProt P11712); experiment: NVS_ADME_hCYP2C9: NovaScreen (NVS) CYP450-related Enzyme Activity (ADME) Assay for human CYP2C9 (AID 2283108)
# Sequence of human CYP2C9, CYP2C9 (gene 1559) (P11712 whole entry, looked up): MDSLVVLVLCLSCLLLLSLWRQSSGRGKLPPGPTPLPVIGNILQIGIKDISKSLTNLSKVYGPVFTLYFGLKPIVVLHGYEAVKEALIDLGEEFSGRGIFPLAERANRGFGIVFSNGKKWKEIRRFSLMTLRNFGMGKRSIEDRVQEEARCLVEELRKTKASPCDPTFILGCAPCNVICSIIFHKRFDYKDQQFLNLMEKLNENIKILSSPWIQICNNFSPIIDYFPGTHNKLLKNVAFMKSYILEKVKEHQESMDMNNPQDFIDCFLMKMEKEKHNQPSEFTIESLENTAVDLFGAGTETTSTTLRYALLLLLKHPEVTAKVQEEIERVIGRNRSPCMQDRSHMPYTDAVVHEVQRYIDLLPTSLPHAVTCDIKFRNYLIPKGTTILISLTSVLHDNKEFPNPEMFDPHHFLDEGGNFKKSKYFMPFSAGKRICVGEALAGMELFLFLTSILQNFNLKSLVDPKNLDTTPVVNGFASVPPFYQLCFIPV
# In short: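 Fluorescence readout of CYP2C9 activity (SF9-expressed human enzyme) at 0.75 h. The primary screen used 10 uM in duplicate, with concentration-response follow-up for actives; acetonitrile was the negative control.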
# [2] = molecular target: rat CYP2A2, Cyp2a2 (gene 24895) (UniProt P15149); experiment: NVS_ADME_rCYP2A2: NovaScreen (NVS) CYP450-related Enzyme Activity (ADME) Assay for rat CYP2A2 (AID 2283116)
# Sequence of rat CYP2A2, Cyp2a2 (gene 24895) (P15149 whole entry, looked up): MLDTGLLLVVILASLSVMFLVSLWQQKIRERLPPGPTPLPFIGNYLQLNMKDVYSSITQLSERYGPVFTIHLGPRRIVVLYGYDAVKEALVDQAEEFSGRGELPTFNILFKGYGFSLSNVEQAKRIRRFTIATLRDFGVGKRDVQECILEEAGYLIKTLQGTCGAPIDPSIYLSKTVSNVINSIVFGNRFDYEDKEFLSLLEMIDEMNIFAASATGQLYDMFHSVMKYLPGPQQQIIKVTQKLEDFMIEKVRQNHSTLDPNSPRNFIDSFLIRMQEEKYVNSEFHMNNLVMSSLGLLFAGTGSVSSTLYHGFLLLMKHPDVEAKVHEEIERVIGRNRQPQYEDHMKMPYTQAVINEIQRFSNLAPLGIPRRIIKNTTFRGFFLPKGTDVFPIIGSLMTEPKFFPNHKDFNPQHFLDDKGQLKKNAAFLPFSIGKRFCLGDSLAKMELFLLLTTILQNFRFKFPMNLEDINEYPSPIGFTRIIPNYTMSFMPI
# In short: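 Cell-free recombinant rat CYP2A2 activity with fluorogenic substrate, fluorescence read 0.2 h after dosing. Chemicals screened at 10 uM in duplicate, hits then run in concentration-response up to 20 uM; signal loss versus acetonitrile baseline.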
# [3] = molecular target: rat CYP2C11, Cyp2c11 (gene 29277) (UniProt P08683); experiment: NVS_ADME_rCYP2C11: NovaScreen (NVS) CYP450-related Enzyme Activity (ADME) Assay for rat CYP2C11 (AID 2283118)
# Sequence of rat CYP2C11, Cyp2c11 (gene 29277) (P08683 whole entry, looked up): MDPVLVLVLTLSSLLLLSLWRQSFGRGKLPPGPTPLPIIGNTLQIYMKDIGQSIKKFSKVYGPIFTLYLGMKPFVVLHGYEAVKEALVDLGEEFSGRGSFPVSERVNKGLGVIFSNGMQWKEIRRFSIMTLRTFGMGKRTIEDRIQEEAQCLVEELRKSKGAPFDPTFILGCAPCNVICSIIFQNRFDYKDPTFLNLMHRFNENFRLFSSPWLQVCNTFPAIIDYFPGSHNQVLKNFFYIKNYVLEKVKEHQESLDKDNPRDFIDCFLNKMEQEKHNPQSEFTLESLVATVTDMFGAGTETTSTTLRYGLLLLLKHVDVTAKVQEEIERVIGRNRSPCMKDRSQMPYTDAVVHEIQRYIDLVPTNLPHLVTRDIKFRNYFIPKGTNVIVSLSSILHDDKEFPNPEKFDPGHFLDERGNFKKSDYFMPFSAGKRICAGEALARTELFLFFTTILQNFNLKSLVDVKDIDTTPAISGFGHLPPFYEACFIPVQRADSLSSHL
# In short: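 Cell-free recombinant rat enzyme with fluorescent substrate; readout 0.33 h after dosing, loss of signal versus acetonitrile control. Initial duplicate single-point at 10 uM; actives rerun in concentration series.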
# [4] = test system: rat CYP2C6, gene 293989; experiment: NVS_ADME_rCYP2C6: NovaScreen (NVS) CYP450-related Enzyme Activity (ADME) Assay for rat CYP2C6 (AID 2283120)
# In short: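 Cell-free recombinant rat CYP2C6 with fluorogenic substrate, read by fluorescence 1 h after dosing; acetonitrile as negative control. Primary screen at 10 uM in duplicate, actives then in concentration-response up to 20 uM.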
# [5] = test system: rat CYP3A1, gene 25642; experiment: NVS_ADME_rCYP3A1: NovaScreen (NVS) CYP450-related Enzyme Activity (ADME) Assay for rat CYP3A1 (AID 2283126)
# In short: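 Cell-free recombinant CYP assay with fluorescent substrate, read 0.5 h after dosing. Screened at 10 uM in duplicate, hits at up to 20 uM in concentration-response; loss of signal versus acetonitrile baseline.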
# [6] = molecular target: rat CYP2A1, Cyp2a1 (gene 24894) (UniProt P11711); experiment: NVS_ADME_rCYP2A1: NovaScreen (NVS) CYP450-related Enzyme Activity (ADME) Assay for rat CYP2A1 (AID 2283114; active means hit-call score of the fitted dose curve at least 0.9, where 1 is the maximum; inactive means score below 0.9)
# Sequence of rat CYP2A1, Cyp2a1 (gene 24894) (P11711 whole entry, looked up): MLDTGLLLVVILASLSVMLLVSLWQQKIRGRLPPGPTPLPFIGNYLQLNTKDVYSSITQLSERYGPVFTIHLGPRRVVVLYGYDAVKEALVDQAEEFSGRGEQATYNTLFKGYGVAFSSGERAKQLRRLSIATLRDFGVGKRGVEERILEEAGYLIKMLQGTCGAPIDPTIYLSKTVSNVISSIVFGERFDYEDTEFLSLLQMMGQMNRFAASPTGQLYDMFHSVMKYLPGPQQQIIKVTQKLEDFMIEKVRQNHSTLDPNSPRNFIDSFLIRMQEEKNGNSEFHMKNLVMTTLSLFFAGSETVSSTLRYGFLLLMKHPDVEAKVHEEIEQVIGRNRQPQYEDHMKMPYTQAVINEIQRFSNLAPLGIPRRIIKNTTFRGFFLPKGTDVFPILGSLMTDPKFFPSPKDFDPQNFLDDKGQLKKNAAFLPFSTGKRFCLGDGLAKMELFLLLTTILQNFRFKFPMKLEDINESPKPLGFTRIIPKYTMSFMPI
# In short: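 Recombinant rat CYP2A1, cell-free, fluorogenic substrate turnover read by fluorescence intensity 0.75 h after dosing. Primary screen at 10 uM in duplicate; actives rerun as concentration-response up to 20 uM; loss of signal versus acetonitrile control.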
# [7] = molecular target: rat CYP2C13, Cyp2c13 (gene 171521) (UniProt P20814); experiment: NVS_ADME_rCYP2C13: NovaScreen (NVS) CYP450-related Enzyme Activity (ADME) Assay for rat CYP2C13 (AID 2283121)
# Sequence of rat CYP2C13, Cyp2c13 (gene 171521) (P20814 whole entry, looked up): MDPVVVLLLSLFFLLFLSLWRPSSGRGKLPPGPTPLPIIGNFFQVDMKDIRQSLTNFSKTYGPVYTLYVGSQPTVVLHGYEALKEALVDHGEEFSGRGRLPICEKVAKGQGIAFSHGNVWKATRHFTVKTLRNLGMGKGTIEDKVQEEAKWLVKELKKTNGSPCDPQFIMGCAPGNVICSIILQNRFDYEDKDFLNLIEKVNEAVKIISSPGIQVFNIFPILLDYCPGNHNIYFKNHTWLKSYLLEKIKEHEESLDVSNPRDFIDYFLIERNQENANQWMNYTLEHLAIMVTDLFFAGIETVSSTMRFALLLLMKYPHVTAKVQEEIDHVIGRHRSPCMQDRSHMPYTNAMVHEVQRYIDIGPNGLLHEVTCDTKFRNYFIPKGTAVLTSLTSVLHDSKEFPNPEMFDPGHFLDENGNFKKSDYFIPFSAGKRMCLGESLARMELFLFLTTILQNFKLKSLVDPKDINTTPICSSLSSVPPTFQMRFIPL
# Description: NVS_ADME_rCYP2C13 is a biochemical, single-readout assay that uses extracted gene-proteins in a cell-free assay. Measurements were taken 0.75 hour after chemical dosing in a 96-well plate.NVS_ADME_rCYP2C13 is one of one assay component(s) measured or calculated from the NVS_ADME_rCYP2C13 assay. It is designed to make measurements of enzyme activity, a form of enzyme reporter, as detected with fluorescence intensity signals by Fluorescence technology.Data from the assay component NVS_ADME_rCYP2C13 was analyzed into 1 assay endpoint. This assay endpoint, NVS_ADME_rCYP2C13, was analyzed in the positive analysis fitting direction relative to Acetonitrile as the negative control and baseline of activity. Using a type of enzyme reporter, loss-of-signal activity can be used to understand changes in the enzymatic activity as they relate to the gene Cyp2c13. Furthermore, this assay endpoint can be referred to as a primary readout, because this assay has produced multiple assay endpoints where this one serves a enzymatic activity function. To generalize the intended target to other relatable targets, this assay endpoint is annotated to the cyp intended target family, where the subfamily is xenobiotic metabolism. […]
smiles,measurement,setting,value
O=[N+]([O-])c1cc(N(CCO)CCO)ccc1NCCO,AC50,[1],2.42 µM (active)
C#C[C@]1(O)CC[C@H]2[C@@H]3CCc4cc(O)ccc4[C@H]3CC[C@@]21C,AC50,[1],6.68 µM (active) and 7.82 µM (active) and 6.49 µM (active)
same,AC50,[2],785 nM (active) and 1.44 µM (active) and 680 nM (active)
same,AC50,[3],2.5 µM (active) and 2.81 µM (active) and 1.76 µM (active)
same,AC50,[4],1.43 µM (active) and 2.55 µM (active) and 1.67 µM (active)
same,AC50,[5],2.51 µM (active) and 3.73 µM (active) and 1.4 µM (active)
C[C@]12CC[C@@H]3c4ccc(O)cc4CC[C@H]3[C@@H]1CC[C@@H]2O,outcome,[6],inactive
same,AC50,[2],6.22 µM (active)
same,AC50,[7],492 nM (active) and 892 nM (active) and 748 nM (active)
same,outcome,[5],inactive
